# Assay results taken from PubChem BioAssay (NCATS).
# Inconclusive results are not listed. Activity calls are given as the source filed them. Calls come from the whole dose curve; as a rule, active = well fitted cell-killing curve with a large enough effect; inconclusive = small, poorly fitted or top-dose-only effect, or effect the other way; inactive = no such curve, though single readings can be large or run the other way.
# Experiment: Quantitative High-Throughput drug screen in 47 multiple myeloma cell lines against the NCATS MIPE library collection: RPMI8226_ATCC cell viability assay (AID 1919871); note: nearly all actives have a fitted effect of over 30% in size; note: potency is the fitted concentration of half-maximal effect
# Conditions: RPMI8226 myeloma viability, CellTiter-Glo ATP luminescence, 48 h; series mostly up to 45.8 µM; viability (% of control): at the top concentration
# In short: (§1)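 Readout: median RLU from CellTiter-Glo after 5 min at room temperature. Preceding step was 48 h drug treatment of 500 cells/well at 37 °C, 5% CO2, with DMSO-only and media-only control wells.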
Structure (SMILES),viability (% of control),Potency
CN1C2CCC1CC(OC(=O)C(CO)c1ccccc1)C2 (centres undefined),112% (inactive),–
CN(C)CCC=C1c2ccccc2C=Cc2ccccc21,–,6.62 µM (active)
Cn1c(=O)c2c(ncn2C)n(C)c1=O,105% (inactive),–
O=C(c1ccc(F)cc1)C1CCN(CCn2c(=O)[nH]c3ccccc3c2=O)CC1,–,5.26 µM (active)
CN(C)CCOC(c1ccccc1)c1ccccc1,113% (inactive),–
O=c1c(O)c(-c2ccc(O)c(O)c2)oc2cc(O)cc(O)c12,135% (inactive),–

# Experiment: Quantitative High-Throughput drug screen in 47 multiple myeloma cell lines against the NCATS MIPE library collection: OPM2_DSMZ cell viability assay (AID 1919872); note: nearly all actives have a fitted effect of over 30% in size
# Conditions: OPM2 myeloma viability, CellTiter-Glo ATP luminescence, 48 h; series mostly up to 45.8 µM; viability (% of DMSO): at the top concentration
# In short: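 Relative luminescence from CellTiter-Glo served as the viability signal, referenced to DMSO-treated (100%) and cell-free medium (0%) controls. Treatment lasted 48 hours at 37C with 500 cells per well.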
row,Structure (SMILES),viability (% of DMSO)
1,NCCS(=O)(=O)O,96.2% (inactive)
2,COc1ccc2c(c1)c(CC(=O)O)c(C)n2C(=O)c1ccc(Cl)cc1,109% (inactive)
3,CC1(C)O[C@H]2CC(=O)OC[C@]23[C@H]2CC[C@@]4(C)[C@H](c5ccoc5)OC(=O)[C@H]5O[C@]54[C@]2(C)C(=O)C[C@@H]13,118% (inactive)
4,Cc1cc(C(C)(C)C)c(O)c(C)c1CC1=NCCN1,110% (inactive)
5,CN1CCN(CCCN2c3ccccc3Sc3ccc(Cl)cc32)CC1,92.4% (inactive)
6,CN(C)C(=N)N=C(N)N,107% (inactive)
7,COc1ccccc1OCCNCC(O)COc1cccc2[nH]c3ccccc3c12 (centres undefined),81.5% (inactive)
8,CCC1(c2ccccc2)C(=O)NCNC1=O,93.2% (inactive)

# Experiment: Quantitative High-Throughput drug screen in 47 multiple myeloma cell lines against the NCATS MIPE library collection: KMS11_JCRBsus cell viability assay (AID 1919873); note: nearly all actives have a fitted effect of over 50% in size; note: potency is the fitted concentration of half-maximal effect;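 for viability (% of control): 100% = DMSO-only wells and 0% = media-only wells without cells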
# Conditions: KMS11 myeloma viability, CellTiter-Glo ATP luminescence, 48 h; series mostly up to 45.8 µM; viability (% of control): at the top concentration
# In short: as §1
Structure (SMILES),Potency,viability (% of control)
COc1cc2nc(N3CCN(C(=O)C4COc5ccccc5O4)CC3)nc(N)c2cc1OC (centres undefined),18.7 µM (active),–
NCCS(=O)(=O)O,–,112% (inactive)
COc1cc2c(c(OC)c1OC)-c1ccc(OC)c(=O)cc1[C@@H](NC(C)=O)CC2,–,0.0794% (inactive)
Cc1ccccc1N1C(=O)c2cc(S(N)(=O)=O)c(Cl)cc2NC1C (centres undefined),–,129% (inactive)
COc1ccc2c(c1)c(CC(=O)O)c(C)n2C(=O)c1ccc(Cl)cc1,–,109% (inactive)
C[C@@H]1CC(=O)NN=C1c1ccc(NN=C(C#N)C#N)cc1,16.6 µM (active),–
CC1(C)O[C@H]2CC(=O)OC[C@]23[C@H]2CC[C@@]4(C)[C@H](c5ccoc5)OC(=O)[C@H]5O[C@]54[C@]2(C)C(=O)C[C@@H]13,–,99.8% (inactive)
CCC1(C)CC(=O)NC1=O (centres undefined),–,97.4% (inactive)
CN(C)CCCN1c2ccccc2CCc2ccc(Cl)cc21,20.9 µM (active),–
CC(=O)OCC(CCn1cnc2cnc(N)nc21)COC(C)=O,–,92.8% (inactive)
CN1CCC(=C2c3ccccc3CC(=O)c3sccc32)CC1,–,78.7% (inactive)
Cc1cc(C(C)(C)C)c(O)c(C)c1CC1=NCCN1,–,91% (inactive)
Nc1c2c(nc3ccccc13)CCCC2,–,110% (inactive)
COc1cc2nc(N3CCN(C(=O)c4ccco4)CC3)nc(N)c2cc1OC,13.2 µM (active),–
CN1CCN(CCCN2c3ccccc3Sc3ccc(Cl)cc32)CC1,14.8 µM (active),–
NC12CC3CC(CC(C3)C1)C2,16.6 µM (active),–
CC(C)NCC(O)c1ccc(O)c(O)c1 (centres undefined),16.6 µM (active),–
O=C1N(c2ccccc2)c2ccccc2C1(Cc1ccncc1)Cc1ccncc1,–,116% (inactive)
CCN1CCCC1CNC(=O)c1cc(S(=O)(=O)CC)c(N)cc1OC (centres undefined),–,107% (inactive)
CN(C)C(=N)N=C(N)N,–,97.9% (inactive)
CN1C2CCC1CC(OC(=O)C(CO)c1ccccc1)C2 (centres undefined),–,94.7% (inactive)
CN(Cc1cnc2nc(N)nc(N)c2n1)c1ccc(C(=O)N[C@@H](CCC(=O)O)C(=O)O)cc1,0.0935 µM (active),–
NCCc1cnc[nH]1,–,116% (inactive)
Cn1c(=O)c2c(ncn2C)n(C)c1=O,–,95.1% (inactive)
CCC1(c2ccccc2)C(=O)NCNC1=O,–,96% (inactive)
